In PubChem BioAssay AID1159580 (chemical genetic matrix, 2015):
Out of some 5,500 compounds screened, about 2,000 (36%) were called active. Not shown: some 18% with an inconclusive outcome. Some of the results follow. A number with no mark means an inactive call. No stated cut-off is given here; in the data, active means normalized growth mostly below about 0.91 (no sharp cut-off); inconclusive means no clear call, values can overlap the other calls; inactive means mostly above about 0.92.

Assay: chemical genetic growth profiling, strain panel (AID 1159580);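 further: tested at 20 µM; growth read once vehicle control cultures reached saturation at 30 °C; 1 = growth at the plate median or of vehicle wells; lower values mean less growth of the strain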
Details: growth OD

Structure (SMILES): O=c1oc2ccccc2c(O)c1Cc1c(O)c2ccccc2oc1=O
- normalized growth (S. cerevisiae deletion strains, locus YJR066W, strain TOR1, active compounds read low): 0.859
- normalized growth (S. cerevisiae deletion strains, locus YKL009W, strain mrt4, active compounds read low): 0.944
- normalized growth (S. cerevisiae deletion strains, locus YKL068W, active compounds read low): 0.959
- normalized growth (S. cerevisiae deletion strains, locus YKL085W, strain MDH1 (second series), active compounds read low): 0.923 (active)
- normalized growth (S. cerevisiae deletion strains, locus YKL085W, strain MDH1, active compounds read low): 0.923 (active)
- normalized growth (S. cerevisiae deletion strains, locus YKL160W, strain elf1, active compounds read low): 1.01
- normalized growth (S. cerevisiae deletion strains, locus YKR001C, strain vps1, active compounds read low): 0.962
- normalized growth (S. cerevisiae deletion strains, locus YKR026C, strain gcn3, active compounds read low): 1.02
- normalized growth (S. cerevisiae deletion strains, locus YKR091W, strain srl3, active compounds read low): 0.999
- normalized growth (S. cerevisiae deletion strains, locus YLL001W, strain dnm1, active compounds read low): 1.03
- normalized growth (S. cerevisiae deletion strains, locus YLL026W, active compounds read low): 0.996
- normalized growth (S. cerevisiae deletion strains, locus YLL041C, strain sdh2, active compounds read low): 0.987
- normalized growth (S. cerevisiae deletion strains, locus YLR027C, strain aat2, active compounds read low): 0.992
- normalized growth (S. cerevisiae deletion strains, locus YLR039C, strain RIC1, active compounds read low): 1.01
- normalized growth (S. cerevisiae deletion strains, locus YLR058C, strain SHM2, active compounds read low): 1
- normalized growth (S. cerevisiae deletion strains, locus YLR102C, strain apc9, active compounds read low): 0.964
- normalized growth (S. cerevisiae deletion strains, locus YLR113W, strain HOG1, active compounds read low): 0.965
- normalized growth (S. cerevisiae deletion strains, locus YLR221C, strain rsa3, active compounds read low): 0.994
- normalized growth (S. cerevisiae deletion strains, locus YLR258W, strain gsy2, active compounds read low): 1
- normalized growth (S. cerevisiae deletion strains, locus YLR262C, strain YPT6 (second series), active compounds read low): 0.975
- normalized growth (S. cerevisiae deletion strains, locus YLR262C, strain YPT6, active compounds read low): 1.01
- normalized growth (S. cerevisiae deletion strains, locus YLR268W, strain sec22, active compounds read low): 1
- normalized growth (S. cerevisiae deletion strains, locus YLR320W, strain mms22, active compounds read low): 0.989
- normalized growth (S. cerevisiae deletion strains, locus YLR330W, strain CHS5, active compounds read low): 0.993
- normalized growth (S. cerevisiae deletion strains, locus YLR342W, strain FKS1 (second series), active compounds read low): 1.03
- normalized growth (S. cerevisiae deletion strains, locus YLR342W, strain FKS1, active compounds read low): 1
- normalized growth (S. cerevisiae deletion strains, locus YLR357W, strain rsc2, active compounds read low): 1.01
- normalized growth (S. cerevisiae deletion strains, locus YLR370C, strain arc18, active compounds read low): 1
- normalized growth (S. cerevisiae deletion strains, locus YLR371W, strain rom2, active compounds read low): 0.968
- normalized growth (S. cerevisiae deletion strains, locus YLR384C, strain iki3, active compounds read low): 1
- normalized growth (S. cerevisiae deletion strains, locus YLR418C, strain cdc73, active compounds read low): 0.948
- normalized growth (S. cerevisiae deletion strains, locus YML016C, strain PPZ1, active compounds read low): 1
- normalized growth (S. cerevisiae deletion strains, locus YML032C, strain rad52, active compounds read low): 0.986
- normalized growth (S. cerevisiae deletion strains, locus YML120C, strain ndi1, active compounds read low): 1.02
- normalized growth (S. cerevisiae deletion strains, locus YML124C, strain tub3, active compounds read low): 0.961
- normalized growth (S. cerevisiae deletion strains, locus YMR058W, strain fet3, active compounds read low): 1
- normalized growth (S. cerevisiae deletion strains, locus YMR078C, strain ctf18, active compounds read low): 0.958
- normalized growth (S. cerevisiae deletion strains, locus YMR125W, strain sto1, active compounds read low): 1.02
- normalized growth (S. cerevisiae deletion strains, locus YMR129W, active compounds read low): 1.01
- normalized growth (S. cerevisiae deletion strains, locus YMR205C, strain PFK2, active compounds read low): 1
- normalized growth (S. cerevisiae deletion strains, locus YMR223W, strain ubp8, active compounds read low): 0.953
- normalized growth (S. cerevisiae deletion strains, locus YMR231W, strain pep5, active compounds read low): 1
- normalized growth (S. cerevisiae deletion strains, locus YMR307W, strain GAS1, active compounds read low): 0.947
- normalized growth (S. cerevisiae deletion strains, locus YNL067W, strain RPL9B, active compounds read low): 0.987
- normalized growth (S. cerevisiae deletion strains, locus YNL071W, strain lat1, active compounds read low): 1.02
- normalized growth (S. cerevisiae deletion strains, locus YNL128W, strain TEP1, active compounds read low): 0.998
- normalized growth (S. cerevisiae deletion strains, locus YNL153C, strain GIM3, active compounds read low): 1
- normalized growth (S. cerevisiae deletion strains, locus YNL183C, strain NPR1, active compounds read low): 0.949
- normalized growth (S. cerevisiae deletion strains, locus YNL209W, strain ssb2, active compounds read low): 0.999
- normalized growth (S. cerevisiae deletion strains, locus YNL233W, strain BNI4, active compounds read low): 1
- normalized growth (S. cerevisiae deletion strains, locus YNL248C, strain rpa49, active compounds read low): 1.05
- normalized growth (S. cerevisiae deletion strains, locus YNL250W, strain rad50, active compounds read low): 0.958
- normalized growth (S. cerevisiae deletion strains, locus YNL271C, strain bni1, active compounds read low): 0.942
- normalized growth (S. cerevisiae deletion strains, locus YNL298W, strain CLA4, active compounds read low): 0.932
- normalized growth (S. cerevisiae deletion strains, locus YNL307C, strain MCK1, active compounds read low): 0.973
- normalized growth (S. cerevisiae deletion strains, locus YNL322C, strain KRE1 (second series), active compounds read low): 0.98
- normalized growth (S. cerevisiae deletion strains, locus YNL322C, strain KRE1, active compounds read low): 0.987
- normalized growth (S. cerevisiae deletion strains, locus YNR049C, strain mso1, active compounds read low): 0.996
- normalized growth (S. cerevisiae deletion strains, locus YNR052C, strain pop2, active compounds read low): 0.97
- normalized growth (S. cerevisiae deletion strains, locus YOL012C, strain htz1): 1.21
- normalized growth (S. cerevisiae deletion strains, locus YOL147C, strain pex11, active compounds read low): 0.961
- normalized growth (S. cerevisiae deletion strains, locus YOR001W, strain rrp6, active compounds read low): 0.997
- normalized growth (S. cerevisiae deletion strains, locus YOR061W, strain CKA2, active compounds read low): 1
- normalized growth (S. cerevisiae deletion strains, locus YOR069W, strain VPS5, active compounds read low): 0.99
- normalized growth (S. cerevisiae deletion strains, locus YOR070C, strain gyp1, active compounds read low): 1
- normalized growth (S. cerevisiae deletion strains, locus YOR080W, strain dia2, active compounds read low): 1
- normalized growth (S. cerevisiae deletion strains, locus YOR083W, strain WHI5, active compounds read low): 0.968
- normalized growth (S. cerevisiae deletion strains, locus YOR106W, strain vam3, active compounds read low): 1.04
- normalized growth (S. cerevisiae deletion strains, locus YOR136W, strain idh2, active compounds read low): 0.988
- normalized growth (S. cerevisiae deletion strains, locus YOR144C, strain elg1, active compounds read low): 0.968
- normalized growth (S. cerevisiae deletion strains, locus YOR184W, strain ser1, active compounds read low): 0.978
- normalized growth (S. cerevisiae deletion strains, locus YOR231W, strain MKK1, active compounds read low): 0.954
- normalized growth (S. cerevisiae deletion strains, locus YOR265W, strain rbl2, active compounds read low): 1
- normalized growth (S. cerevisiae deletion strains, locus YOR270C, strain vph1, active compounds read low): 1.06
- normalized growth (S. cerevisiae deletion strains, locus YOR290C, strain snf2, active compounds read low): 1.01
- normalized growth (S. cerevisiae deletion strains, locus YOR316C, strain cot1, active compounds read low): 0.968
- normalized growth (S. cerevisiae deletion strains, locus YPL051W, strain arl3, active compounds read low): 1
- normalized growth (S. cerevisiae deletion strains, locus YPL078C, strain atp4, active compounds read low): 1.02
- normalized growth (S. cerevisiae deletion strains, locus YPL106C, strain sse1, active compounds read low): 0.952
- normalized growth (S. cerevisiae deletion strains, locus YPL240C, strain hsp82, active compounds read low): 0.997
- normalized growth (S. cerevisiae deletion strains, locus YPL241C, strain CIN2, active compounds read low): 0.987
- normalized growth (S. cerevisiae deletion strains, locus YPL256C, strain CLN2, active compounds read low): 0.914
- normalized growth (S. cerevisiae deletion strains, locus YPR119W, strain clb2, active compounds read low): 0.966
- normalized growth (S. cerevisiae deletion strains, locus YPR141C, strain kar3, active compounds read low): 0.948
- normalized growth (S. cerevisiae deletion strains, locus YPR163C, strain tif3, active compounds read low): 0.958
- normalized growth (S. cerevisiae deletion strains, locus YPR167C, strain met16, active compounds read low): 0.958
- normalized growth (S. cerevisiae deletion strains, strain wtn01, active compounds read low): 0.978
- normalized growth (S. cerevisiae strains, strain wild type, active compounds read low): 0.998
